High-throughput results (PubChem)
SARS PLpro yeast = SARS-CoV PLP inhibition in yeast; actives 0.19% (n = 330,000); Potency, µM (series often up to 32.9 µM), actives largely listed as activators; S. cerevisiae expressing SARS-CoV PLpro, growth rescue; calls by dose curve; further: nearly all actives have a fitted effect of over 55% in size
Sm TGR block = blocks Schistosoma mansoni thioredoxin glutathione reductase; Q962Y6; purified TGR, DTNB reduction, TNB absorbance 405 nm; Potency, µM (series often up to 114 µM), most hits filed as inhibitors; actives 3% (n = 360,000); AID 485364; active means well fitted inhibition curve with a large enough effect; inconclusive means small, poorly fitted or top-dose-only effect; inactive means no such curve, though single readings can be large or run the other way; further: nearly all actives have a fitted effect of over 60% in size
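First, TGR (20 nM dispensed) and NADPH were mixed with compound. Second, a 15 min room-temperature incubation followed. Third, further NADPH and then DTNB were added to start the reaction. Finally, TNB absorbance was monitored kinetically.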
Large screens that a line does not name were inactive. This is a sample that favours compounds with a hit; in the whole collection about 3% have one here.

Cc1nnc2c(N3CCN(c4ccccc4F)CC3)nc3ccc(C(=O)c4ccccc4)cc3n12	none (no result: SARS PLpro yeast)
COc1cc(-c2nc(-c3ccc4c(c3)[nH]c(=O)n4C)no2)cc(OC)c1OC	none (no result: SARS PLpro yeast)
Cc1ccc(CNC(=O)c2cc3c(=O)n4cccc(C)c4nc3s2)cc1	none (no result: SARS PLpro yeast)
CC(=O)N1CCCc2ccc(NC(=O)c3ccc(OC(C)C)cc3)cc21	none (no result: SARS PLpro yeast)
COc1ccccc1OCc1ccc(C(=O)NCc2ccco2)o1	Sm TGR block 39.8µM
CC(C)C1Nc2ccc(C(=O)O)cc2C2C=CCC21 (centres undefined)	Sm TGR block 20µM
CCOc1ccc(CNC(=O)CCS(=O)(=O)c2cc3c4c(c2)CCN4C(=O)CC3)cc1OC	none (no result: SARS PLpro yeast)
CCCNC(=O)C1CCC(Cn2c(=O)c3sccc3n(CC(=O)N3CCC(C)CC3)c2=O)CC1 (centres undefined)	none (no result: SARS PLpro yeast)
COc1ccc(CC(=O)Nc2ccc(OC)nc2)cc1	none
COc1cccc(NC(=O)C2CCCN(S(=O)(=O)c3cn(C(C)C)cn3)C2)c1 (centres undefined)	none (no result: SARS PLpro yeast)
COc1cccc(CN(C(=O)/C=C/c2ccco2)C2CCS(=O)(=O)C2)c1 (centres undefined)	Sm TGR block 7.9µM
C=CCc1ccccc1OCC(O)CN1CCN(C(=O)OCC)CC1 (centres undefined)	Sm TGR block 40µM
Cc1ccc(C2=CC(c3ccc(Cl)cc3)n3nc(-c4ccc(C)cc4)nc3N2)cc1 (centres undefined)	none (no result: SARS PLpro yeast)
O=C(CCN1C(=O)C2CCCCC2C1=O)N1CCN(S(=O)(=O)c2ccccc2)CC1 (centres undefined)	none
CCCOc1ccc(N2C(=O)CC(NCCc3ccc(S(N)(=O)=O)cc3)C2=O)cc1 (centres undefined)	Sm TGR block 45µM
Cc1cc(C(F)(F)F)nn1Cc1ccc(C(=O)NCc2ccco2)o1	Sm TGR block 11.2µM
CCOC(=O)c1ccccc1NC(=O)Cn1ncc2c1-c1ccccc1OC2	none (no result: SARS PLpro yeast)
COc1cc(OC)c(NC(=O)Cn2c(=O)cc(C(F)(F)F)c3c(C)nn(C)c32)cc1Cl	none (no result: SARS PLpro yeast)
CCOC(=O)COc1ccc(/C=C2\C(=O)NC(=S)N(c3ccc(OC)cc3)C2=O)cc1OC	Sm TGR block 14µM
CCOc1ccc(CNC(=O)c2ccc3c(c2)c(C)c(C)n3Cc2ccccc2)cc1OC	none (no result: SARS PLpro yeast)
Cc1cnnn1-c1ccc(C(=O)CCl)cc1	SARS PLpro yeast inconclusive, Sm TGR block 5.6µM
O=C1CC(N2CCN(c3ccc(F)cc3)CC2)C(=O)N1Cc1ccc(N2CCCC2=O)cc1 (centres undefined)	Sm TGR block 45µM
Cc1ccc(-c2nc(CS(=O)CC(=O)O)c(C)o2)cc1 (centres undefined)	none (no result: SARS PLpro yeast)
CC(CNC(=O)c1ccc(Cn2c(=O)c3cccn3c3cccnc32)cc1)c1ccccc1 (centres undefined)	none (no result: SARS PLpro yeast)
Cc1cc2nc3c(=O)n(C)c(=O)n(C)c3nc2cc1N=CN(C)C	none (no result: SARS PLpro yeast)
Cc1ccc(S(=O)(=O)N2CCC(C(=O)OCC(=O)N(Cc3ccccc3)C(C)(C)C)CC2)cc1C	none
COC(C(=O)NC1CCCCCCC1)c1ccccc1 (centres undefined)	none
Oc1cccc(Nc2ncnc3sc4c(c23)CCCC4)c1	none (no result: SARS PLpro yeast)
COc1cccc(N=CC2=C(O)CCCC2=O)c1	none
COC(=O)N1C(=O)[C@@](CC(C)C)(c2ccccc2)N1C(=O)OC	Sm TGR block 3.5µM
Cc1cc2c(c(=O)n1-c1ccccc1)C1O[C@](c3ccsc3)(Cc3ccccc31)O2	none
NC(=O)Nc1ccccc1C(=O)N1CCC(O)(c2ccc(Cl)cc2)CC1	none
O=C(O)c1cc(N/N=C/C(Cl)=C/c2ccccc2)ccc1Cl	Sm TGR block 35µM
COc1ccc(-c2cc(C(F)(F)F)nc(S(=O)(=O)CCC(=O)N3CCOCC3)n2)cc1	Sm TGR block 28.2µM
COc1ccccc1NC(=O)C1=C(C)Nc2nc(SC)nn2C1c1ccccc1Cl (centres undefined)	none (no result: SARS PLpro yeast)
O=C(Nc1cccc(C(F)(F)F)c1)c1ccc(F)c(S(=O)(=O)N2CCc3ccccc3C2)c1	none (no result: SARS PLpro yeast)
COc1ccc(Cn2c(C)ccc2C)cc1	Sm TGR block 31.6µM
O=c1[nH]c2ccc(Br)cc2c(-c2ccccc2)c1CN1CCOCC1	Sm TGR block 35µM
Cc1cc(Cl)ccc1OCC(=O)NC1CCCC1	none
O=C(c1ccc(N2CCCCC2)c([N+](=O)[O-])c1)N1CCN(c2ccccn2)CC1	none
CC(=O)c1c(C)oc2ccc(N(C(C)=O)S(=O)(=O)c3ccc(Cl)c([N+](=O)[O-])c3)cc12	Sm TGR block 2.2µM
COc1ccccc1OCc1ccc(C(=O)NC(C)(C)C)o1	Sm TGR block inconclusive
CCOCCCNC(=O)C1CCN(c2nc3ccc(Cl)cc3[nH]2)CC1	none (no result: SARS PLpro yeast)
Oc1c(CN2CCN(c3ccccc3)CC2)cc(Br)c2cccnc12	SARS PLpro yeast inconclusive, Sm TGR block 40µM
C[C@]12CC[C@@H]3c4ccc(O)cc4CC[C@H]3[C@@H]1CC[C@@H]2OC(=O)CCC(=O)O	Sm TGR block 45µM
O=C(NC(=S)NCc1ccco1)c1cccc(Cl)c1	Sm TGR block inconclusive
Clc1ccc(-c2nnn3c2nc(NC2CCCCC2)c2ccccc23)cc1	none (no result: SARS PLpro yeast)
O=C(NCc1cccc(Br)c1)C1CCCCN1S(=O)(=O)c1ccc(F)cc1 (centres undefined)	none (no result: SARS PLpro yeast)
CCN(CC)c1ccc(/C=N/Nc2cccc(C)c2)c(O)c1	Sm TGR block 10µM
Cc1[nH]c2ccccc2c1CC#N	none
NS(=O)(=O)c1ccc(NC2=CC(c3ccc([N+](=O)[O-])cc3)N(c3ccc(S(N)(=O)=O)cc3)C2=O)cc1 (centres undefined)	Sm TGR block 18µM
O=C(NCc1ccco1)c1ccc(-c2cccc(Cl)c2)o1	Sm TGR block 31.6µM
COC(=O)/C(=C/c1c[nH]c2ccccc12)[N+](=O)[O-]	Sm TGR block 45µM
COC(=O)c1ccc(CN2C(=O)c3ccccc3C2=O)o1	none
CCN(CC)C(=O)CSc1nc(-c2ccc(C)cc2)nc2c1Cc1c(CO)cnc(C)c1O2	Sm TGR block 20µM (no result: SARS PLpro yeast)
O=C1CN(CC(=O)N2CCCCC2)c2ccccc2O1	Sm TGR block 11.2µM
C/C=C/C(=O)Nc1cccc(C2=NOC3(C2)C[C@H](C(N)=O)N(C(=O)/C=C/C)C3)c1 (some centres undefined)	none
CC1CCN(C(c2ccc(N(C)C)cc2)c2nnnn2Cc2ccccc2)CC1 (centres undefined)	Sm TGR block inconclusive
Cc1ccc(SCC(=O)NCCc2ccccc2)cc1	none
COc1ccc(NC(=O)c2oc3ccccc3c2NC(=O)Cc2ccc(F)cc2)c(OC)c1	none (no result: SARS PLpro yeast)
O=C(CN1C(=O)COc2ccccc21)N1CCOCC1	none
Cc1ccc(Cl)c2c1N[C@@H](c1ccc(C(=O)O)cc1)[C@H]1CC=C[C@@H]21	none (no result: SARS PLpro yeast)
N#Cc1ccc(/C=C/C(=O)O)cc1	none
CCOCc1cc(CN2CCN(c3cccc(Cl)c3)CC2)c(O)c2ncccc12	none (no result: SARS PLpro yeast)
N#CC1(C#N)C(c2ccccc2)OC23CCCCC2C1(C#N)C(=N)O3 (centres undefined)	Sm TGR block inconclusive
COC(=O)/C(=C\c1ccc([N+](=O)[O-])o1)NC(=O)c1ccccc1	Sm TGR block inconclusive
COc1ccc(C2C(C(=O)Nc3cccnc3)=C(C)Nc3nc(-c4ccco4)nn32)cc1 (centres undefined)	Sm TGR block 50.1µM
Cc1ccc(C(c2nnnn2C2CCCCC2)N2CCN3CCCC3C2)cc1 (centres undefined)	none
COc1ccc(/C=N/NC(=O)c2cc(O)c(O)c(O)c2)cc1Cn1cc([N+](=O)[O-])cn1	SARS PLpro yeast 10µM, Sm TGR block inconclusive
CCOc1ccc(NC(=O)Nc2ccc(NC(C)=O)cc2)cc1	none
CC(=O)c1ccc(NC(=O)C2CCC(CNS(=O)(=O)c3cccs3)CC2)cc1 (centres undefined)	none (no result: SARS PLpro yeast)
Cn1c(=O)c2c(nc(N3CCCCCC3)n2CC(O)COc2ccccc2)n(C)c1=O (centres undefined)	none
COc1cc(-c2nc(-c3ccc4c(c3)-c3ccccc3S4(=O)=O)c(-c3ccccc3)[nH]2)cc(OC)c1OC	Sm TGR block 56µM
